Screening data deposited in PubChem BioAssay by National Center for Advancing Translational Sciences (NCATS).
BAZ2B inh – BAZ2B (human) inhibition; Q9UIF8; AlphaScreen BAZ2B-H3K14Ac peptide displacement; Potency, µM (titrated, usually from 114 µM), for the others: at the top dose activity change, negative = inhibition, actives largely listed as inhibitors; 360,000 tested, 4.4% active; AID 504333; note: % is set by controls: 0 for no effect and ±100 for the full control effect; nearly all actives have a fitted effect of over 60% in size
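In this displacement format the biotinylated H3(5-23) peptide acetylated at Lys14 serves as ligand at 50 nM, with BAZ2B at 50 nM in PBS pH 7.4 containing 0.01% Tween-20. Donor and acceptor beads are 10 ug/mL final.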
GLS inhibitor – inhibitors of human glutaminase (GLS); O94925; Potency, µM (highest dose often 45.5 µM), inactives show top-dose activity change, negative = inhibition, actives largely listed as inhibitors; 410,000 tested, 0.21% active; GLS enzymatic activity, qHTS titration; note: % is set by controls: 0 for no effect and ±100 for the full control effect
Target sequence (O94925 whole entry, looked up): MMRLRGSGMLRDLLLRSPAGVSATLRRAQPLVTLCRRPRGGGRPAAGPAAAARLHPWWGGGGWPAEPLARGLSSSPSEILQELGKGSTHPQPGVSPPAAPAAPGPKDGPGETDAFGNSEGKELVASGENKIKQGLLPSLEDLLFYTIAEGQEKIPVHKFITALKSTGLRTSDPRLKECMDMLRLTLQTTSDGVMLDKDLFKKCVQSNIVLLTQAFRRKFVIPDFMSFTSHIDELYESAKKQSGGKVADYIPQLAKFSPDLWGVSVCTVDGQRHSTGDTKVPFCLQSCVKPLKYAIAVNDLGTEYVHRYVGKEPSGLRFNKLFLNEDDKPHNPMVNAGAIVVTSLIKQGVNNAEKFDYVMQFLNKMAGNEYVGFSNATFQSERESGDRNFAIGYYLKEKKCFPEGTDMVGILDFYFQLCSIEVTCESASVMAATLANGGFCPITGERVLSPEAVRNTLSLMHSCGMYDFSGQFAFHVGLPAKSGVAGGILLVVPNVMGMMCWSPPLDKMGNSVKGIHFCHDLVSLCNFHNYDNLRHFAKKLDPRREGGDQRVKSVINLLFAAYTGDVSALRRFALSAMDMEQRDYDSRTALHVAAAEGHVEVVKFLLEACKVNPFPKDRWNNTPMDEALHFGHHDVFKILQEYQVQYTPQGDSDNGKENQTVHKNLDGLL
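hKGA in 45 mM KH2PO4 (pH 8.2), 0.02% Tween-20 with compound, then 1mM L-Glutamine (stock as added) plus glutamate oxidase/HRP/Amplex red coupling mix. Fluorescence read initially and after 30 min at RT; signal change reflects glutamate formation.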
G9a block – G9a (human) methyltransferase inhibition. G9a H3K9 monomethylation, AlphaScreen, 2 h. Q96KQ7. AID 504332. Potency, µM (titrated, usually from 102 µM), for the others: top-dose activity, negative = inhibition, actives largely listed as inhibitors. 350,000 tested, 8.8% active; note: % is set by controls: 0 for no effect and ±100 for the full control effect; nearly all actives have a fitted effect of over 75% in size
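Signal arises when biotinylated H3K9 peptide, once monomethylated, bridges streptavidin donor and antibody-captured acceptor beads. Enzyme at 20 nM was preincubated 15 min with test compounds; peptide 500 nM and SAM 20 uM then reacted for 2 h.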
HP1b binding inh – HP1-beta chromodomain-methylated histone interaction inhibition; 390,000 tested, 0.56% active; P83916; AlphaScreen HP1-beta / biotin-H3K9me3 peptide binding; Potency, µM (titrated, usually from 114 µM), without a hit: top-dose activity change, negative = inhibition, usual class: inhibitors; AID 540317; note: nearly all actives have a fitted effect of over 70% in size
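AlphaScreen: HP1-beta (50 nM) preformed 30 min with biotin-H3(1-18)K9me3 peptide (50 nM) in PBS pH 7.4, 0.01% Tween-20. Compound added for 30 min at RT, then streptavidin donor/nickel chelate acceptor beads (10 ug/mL) for 30 min.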
JMJD2A Tudor – inhibitors of human JMJD2A Tudor domain | O75164 | AlphaScreen JMJD2A-Tudor / H3K4me3 peptide binding | Potency, µM (doses to about 114 µM), for the others: at the highest dose activity change, negative = inhibition, actives largely listed as inhibitors | 390,000 tested, 4.4% active; note: % is set by controls: 0 for no effect and ±100 for the full control effect; nearly all actives have a fitted effect of over 50% in size
L3MBTL1 inh – blocks human L3MBTL1; 230,000 tested, 0.66% active; Potency, µM (top dose mostly 57.1 µM), without a hit: at the highest dose activity, negative = inhibition, hits mostly inhibitors; AlphaScreen L3MBTL1–H3K9me1 peptide binding; note: % is set by controls: 0 for no effect and ±100 for the full control effect; nearly all actives have a fitted effect of over 60% in size
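AlphaScreen assay: L3MBTL1 (50 nM final) was preincubated 30 min at room temperature with biotinylated H3(1-15)K9me1 peptide (75 nM final), then 30 min with library compounds; streptavidin donor and nickel chelate acceptor beads (10 ug/mL final) added, 30 min dark.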
Active calls of the source: *; [ ] = remark or other dose. Sampled rows, rich in hits. Any-hit rate of the full collection: about 10%. Calls come from the whole dose curve; as a rule, active = well fitted curve in the direction sought with a large enough effect; inconclusive = small, poorly fitted or top-dose-only effect, or another doubt; inactive = no such curve, though single readings can be large; an effect the other way counts as inactive or inconclusive. Potency is the fitted concentration of half-maximal effect.

O=C(O)C1Cc2ccccc2CN1S(=O)(=O)c1ccccc1 (stereo not given) was read as BAZ2B inh inconclusive, GLS inhibitor 0%, G9a block inconclusive, HP1b binding inh 16% and JMJD2A Tudor -1%.
Oc1ccc2ccccc2c1SSc1c(O)ccc2ccccc12 was read as G9a block 6.7µM*.
Cc1ccc(CN2CCN(/N=C/c3ccc(C)s3)CC2)c(C)c1 was read as BAZ2B inh 35µM*, GLS inhibitor 12%, G9a block inconclusive, HP1b binding inh inconclusive, JMJD2A Tudor 45µM* and L3MBTL1 inh -20%.
`COc1ccc(CN2CC(=O)N(c3ccc(C)c(C)c3)C2=S)cc1OC` gave BAZ2B inh -11%, GLS inhibitor 2%, G9a block -40%, HP1b binding inh inconclusive and JMJD2A Tudor 56µM*.
Screening COc1ccc2c(c1)c1ccc3c(c1n2C)C(=O)C=CC3=O returned BAZ2B inh inconclusive, GLS inhibitor -2%, G9a block 1.8µM*, HP1b binding inh 6.3µM*, JMJD2A Tudor 40µM* and L3MBTL1 inh -7%.
For C[C@H](NC(=O)[C@@H]1Cc2ccccc2CN1)C(=O)Nc1ccc2c(c1)OCCO2 the results were BAZ2B inh -9%, GLS inhibitor -4%, G9a block 16%[0.0925 µM], HP1b binding inh 21% and JMJD2A Tudor -16%.
For COc1ccc(/C=C/c2ccc3ccccc3[n+]2C)cc1OC the results were BAZ2B inh -38%, GLS inhibitor 1%, G9a block 35µM*, HP1b binding inh -5% and JMJD2A Tudor inconclusive.
`COc1ccccc1C1=Nn2c(nnc2-c2cccc(OC)c2OC)SC1` gave JMJD2A Tudor -16%.
`CCc1c(C)sc2c1CCN(Cc1ccccc1F)C2c1ccccc1` (stereo not given) gave BAZ2B inh -27%, GLS inhibitor -2%, G9a block inconclusive, HP1b binding inh inconclusive and JMJD2A Tudor -34%.
Screening CC(=O)c1cccc(NC(=S)NNC(=O)c2ccc(C)c([N+](=O)[O-])c2)c1 returned BAZ2B inh -6%, GLS inhibitor 19%, G9a block 20µM*, HP1b binding inh -14%, JMJD2A Tudor inconclusive and L3MBTL1 inh 4%.
Cc1ccccc1C(=O)NC1(C(F)(F)F)N=C(c2ccccc2)N(C2CCCCC2)C1=O (stereo not given) was read as BAZ2B inh -16%, GLS inhibitor -4%, G9a block -4%[59 µM], HP1b binding inh 20% and JMJD2A Tudor -10%.
`Cc1cccc(NC(=O)CSc2ccc(-c3ccccn3)nn2)c1C` gave BAZ2B inh 2.8µM*, GLS inhibitor 2%, G9a block 7%, HP1b binding inh 28% and JMJD2A Tudor 8.9µM*.
Cc1ncc(CO)c2c1Oc1nc(-c3ccccc3Cl)nc(SCc3ccccc3F)c1C2 was read as BAZ2B inh -16%, GLS inhibitor -3%, G9a block -11%[59 µM], HP1b binding inh 7% and JMJD2A Tudor -16%.
Cc1cc(C)c(C)c(OCCCN(C)C)c1 was read as BAZ2B inh -38%, GLS inhibitor 5%, G9a block inconclusive, HP1b binding inh inconclusive, JMJD2A Tudor 20µM* and L3MBTL1 inh -9%.
Screening CCOC(=O)CSc1nnc(-c2ccccc2)c(-c2ccccc2)n1 returned BAZ2B inh 1%, GLS inhibitor 20%, G9a block 47%, HP1b binding inh 32% and JMJD2A Tudor 10%.
Screening Oc1ccc(Cl)c2cccnc12 returned GLS inhibitor 10%, G9a block 24%[59 µM], HP1b binding inh 9% and JMJD2A Tudor 18µM*.
For NNc1nc(Nc2ccccc2)nc(Nc2ccccc2)n1 the results were BAZ2B inh 22µM*, GLS inhibitor -7%, G9a block 35%, HP1b binding inh 40%, JMJD2A Tudor -29% and L3MBTL1 inh -28%.
`Cc1cc(Br)ccc1NC(=O)C1(S(=O)(=O)c2ccc(Cl)cc2)CC1` gave BAZ2B inh 42%, GLS inhibitor -1%, G9a block 14%[59 µM], HP1b binding inh 88% and JMJD2A Tudor 36%.
Oc1ccc(Br)cc1C1C=C(c2ccc3c(c2)OCO3)NC(c2c(F)cccc2Cl)N1 (stereo not given) was read as HP1b binding inh -5% and JMJD2A Tudor inconclusive.
CC(=O)c1cccc(NC(=O)CN2C(=O)c3ccccc3Sc3ncccc32)c1 was read as BAZ2B inh -17%, GLS inhibitor 0%, G9a block -22%[59 µM], HP1b binding inh 14% and JMJD2A Tudor -7%.
Screening CCOC(=O)N1CCC(NC(=O)c2ccc3c(c2)N(Cc2cc(C)ccc2C)C(=O)c2ccccc2S3=O)CC1 (stereo not given) returned BAZ2B inh -15%, GLS inhibitor -8%, G9a block -29%[59 µM], HP1b binding inh 23% and JMJD2A Tudor -19%.
`O=C1N=C(N2CCN(c3ccccc3)CC2)S/C1=C/c1cccs1` gave BAZ2B inh -33%, GLS inhibitor -16%, G9a block -20%[59 µM], HP1b binding inh -1%, JMJD2A Tudor -25% and L3MBTL1 inh inconclusive.
O=C(NCc1cccnc1)c1ccc(Cl)c(S(=O)(=O)Nc2ccccc2C(=O)NCc2cccnc2)c1 was read as BAZ2B inh inconclusive, GLS inhibitor -1%, G9a block 45µM*, HP1b binding inh 36%, JMJD2A Tudor -11% and L3MBTL1 inh 0%.
COc1ccc(OCc2nc3ccccc3n2C(C)c2ccccc2)cc1 (stereo not given) was read as BAZ2B inh -1%, GLS inhibitor 5%, G9a block inconclusive, HP1b binding inh 32% and JMJD2A Tudor -9%.
`N#CCCNC(=O)CCN1CCOCC1` gave BAZ2B inh -4%, GLS inhibitor -8%, G9a block 28µM*, HP1b binding inh 24%, JMJD2A Tudor inconclusive and L3MBTL1 inh 2%.
For CN(/N=C/c1ccc2c(c1)OCO2)c1ccccc1 the results were BAZ2B inh 28µM*, GLS inhibitor 21%, G9a block 10µM*, HP1b binding inh -31%, JMJD2A Tudor inconclusive and L3MBTL1 inh -29%.
Screening Cc1cc(NC(=S)N(CCCN2CCN(C)CC2)Cc2ccco2)ccc1Cl returned BAZ2B inh -27%, GLS inhibitor inconclusive, G9a block 32µM*, HP1b binding inh 6%, JMJD2A Tudor -17% and L3MBTL1 inh 2%.
`Nc1nc(Nc2ccccc2)sc1C(=O)c1ccccc1` gave BAZ2B inh 40µM*, GLS inhibitor inconclusive, G9a block 45µM*, HP1b binding inh inconclusive and JMJD2A Tudor inconclusive.
Screening CC(C)(C)OC(=O)NCC1CCN(S(=O)(=O)Cc2ccccc2)CC1 returned BAZ2B inh 1%, GLS inhibitor -8%, G9a block -8%, HP1b binding inh 32% and JMJD2A Tudor -4%.
